Rows were chosen to be rich in hits. Some 7.5% of all compounds tested hit in one or more screens of this group.
NPC1 prom act – activators of NPC1 promoter | Huh7 NPC1 promoter luciferase reporter, 24 h | Potency, µM (titrated, usually from 9.22 µM), without a hit: top-dose activation, usual class: activators | actives 2.4% (n = 320,000); note: % of control where 0% means no effect; nearly all actives have a fitted effect of over 60% in size
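Stable NPC1-promoter luciferase Huh7 line; cpd (DMSO) 24 h, 37 °C, 5% CO2; Amplite luciferase reagent 10 min RT; luminescence readout. qHTS format.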
ELG1 genotoxic – inducers of genotoxicity in HEK293T ELG1-luciferase cells; Potency, µM (series often up to 46 µM), for the others: at the highest dose activity change, positive = activation, hits mostly activators; HEK293T ELG1-luciferase reporter, luminescence, 16 h; actives 1.3% (n = 330,000); AID 504466; note: % of control where 0% means no effect; nearly all actives have a fitted effect of over 60% in size
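Genotoxic stress is detected as increased luminescence from luciferase-tagged ELG1 in HEK293T cells, measured with ONE-Glo after a 16 hr treatment at 37 °C.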
Rab9 prom act – activates the Rab9 promoter; Huh7 Rab9 promoter-luciferase reporter, luminescence, 24 h; Potency, µM (highest dose often 9.22 µM), without a hit: at the top dose activation, negative = inhibition, most hits filed as activators; actives 2.8% (n = 320,000); AID 485297; note: % of control where 0% means no effect; nearly all actives have a fitted effect of over 60% in size
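Huh7 cells stably carrying Rab9 promoter–luciferase reporter, plated 1500 cells/well, compound added after 2 h and incubated 24 h at 37 °C; luciferase luminescence then read after 10 min with detection reagent.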
FLuc modulator – inhibits or activates purified firefly luciferase, miR-21 counter-screen; P08659; purified FLuc, Km substrates, luminescence inhibition; Potency, µM (top dose mostly 57.5 µM), for the others: top-dose activity change, negative = inhibition, hits mostly inhibitors; actives 6.9% (n = 360,000); AID 588342;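 note: plate controls were vehicle for no effect and reference inhibitor for full effect; nearly all actives have a fitted effect of over 55% in size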
Target sequence (P08659 whole entry, looked up): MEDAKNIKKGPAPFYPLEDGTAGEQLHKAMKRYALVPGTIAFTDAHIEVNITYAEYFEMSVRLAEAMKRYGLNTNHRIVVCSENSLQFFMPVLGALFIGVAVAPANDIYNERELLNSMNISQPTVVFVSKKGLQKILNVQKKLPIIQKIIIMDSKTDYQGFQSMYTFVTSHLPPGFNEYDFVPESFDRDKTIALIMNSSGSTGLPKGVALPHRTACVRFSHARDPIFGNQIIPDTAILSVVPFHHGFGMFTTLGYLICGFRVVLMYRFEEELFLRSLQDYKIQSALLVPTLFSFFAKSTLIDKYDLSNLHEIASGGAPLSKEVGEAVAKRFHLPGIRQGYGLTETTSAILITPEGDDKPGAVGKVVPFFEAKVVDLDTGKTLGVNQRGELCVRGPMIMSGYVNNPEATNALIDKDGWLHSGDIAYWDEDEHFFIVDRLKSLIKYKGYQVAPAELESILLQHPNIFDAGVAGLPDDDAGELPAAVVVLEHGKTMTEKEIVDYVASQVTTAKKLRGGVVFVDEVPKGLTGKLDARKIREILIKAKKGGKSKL
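Purified P. pyralis luciferase, 10 nM final, with Km-level 10 uM D-luciferin and 10 uM ATP in 50 mM Tris acetate pH 7.5, 10 mM Mg acetate, 0.01% Tween-20, 0.05% BSA; 6-point qHTS titration about 60 µM downward; luminescence read.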
SMN2 splice enh – increases expression of the SMN2 splice variant; HEK293 SMN2-luciferase splicing reporter, luminescence, 30-36 h; Potency, µM (doses to about 46.1 µM), inactives show at the highest dose activity change, positive = activation, most hits filed as activators; actives 2.8% (n = 210,000); AID 1458; note: % of control where 0% means no effect; nearly all actives have a fitted effect of over 55% in size
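HEK293 cells carry an SMN2 minigene-luciferase reporter in which exon 7 inclusion puts luciferase in frame. Cells were seeded at 2000 cells/well, attached for 10-12 hours, then exposed to compounds for 30-36 hours at 37C before ONE-Glo luminescence.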
* marks the source's active call; other numbers are inactive results; ? = inconclusive; / = no result given; ! = a repeat was not active. Calls come from the whole dose curve; as a rule, active = well fitted curve in the direction sought with a large enough effect; inconclusive = small, poorly fitted or top-dose-only effect, or another doubt; inactive = no such curve, though single readings can be large; an effect the other way counts as inactive or inconclusive. Potency is the fitted concentration of half-maximal effect.

SMILES	NPC1 prom act	ELG1 genotoxic	Rab9 prom act	FLuc modulator	SMN2 splice enh
CC(C)CN(C(=O)COC(=O)CNC(=O)c1ccccc1F)C1CCS(=O)(=O)C1 (stereo not given)	0%	1%	0%	-2%	3%
COc1ccc(-c2cc(-c3ccccc3)nc(Cl)n2)cc1OC	-14%	-5%	0%	?	/
COc1ccc(N=NC2=C(O)CC(C)(C)CC2=O)cc1	3.5µM*	?	16%	13µM*	?
CC(C)c1ccc2nc3sc(C(=O)N4CCc5ccccc5C4)c(N)c3cc2c1	13%	21%	17%	17µM*	16%
O=C1/C(=C/c2cccc([N+](=O)[O-])c2)CSc2ccc(Cl)cc21	-1%	7%	-3%	-13%	/
Cn1nc(CC(=O)Nc2cccc3ncccc23)c2ccccc2c1=O	-3%	-9%	-21%	-11%	/
COc1cccc(N/C=C/C(=O)c2ccc(Cl)cc2)c1	0.5µM*	1.2µM*	0.5µM*	0.54µM*	4.5µM*
Brc1ccc(/C=C/C=N/Nc2nc3ccccc3s2)cc1	?	2%	/	9.5µM*	-18%
O=C(Nc1cccc(C(F)(F)F)c1)c1cc(-c2cccs2)on1	-3%	1%	-4%	?	5%
Clc1ccc(OCCSc2ncccn2)cc1	2.5µM*	8.2µM*	3.5µM*	6.7µM*	25µM*
CCOC(=O)c1c(C)nc(C)c2c(=O)oc3ccccc3c12	-3%	-11%	23%	17µM*	14%
COc1cc(OC)cc(-n2c(=O)c3sccc3n(Cc3c(C)cc(C)cc3C)c2=O)c1	/	/	/	0%	-2%
Cc1nnc(NC(=O)c2cc3ccccc3o2)s1	?	?	?	6µM*	/
Cc1ccccc1-c1nc(-c2ccccn2)no1	?	?	0.45µM*	0.48µM*	1.1µM*
OCC1CCCN(C(=S)Nc2ccc(OC(F)F)cc2)C1 (stereo not given)	26%	?	29%	17µM*	/
CN(C)c1ccc(N=Nc2cccc(F)c2)cc1	2µM*	0.65µM*	3.5µM*	0.24µM*	/
COc1cc(/C=C2/CC/C(=C/c3ccc(O)c(OC)c3)C2=O)ccc1O	-5%	-4%	-2%	11µM*	/
O=C(Nc1cccnc1)c1cc(-c2cccc(Cl)c2)on1	-3%	2%	2%	-16%	18%
COc1ccc(OC)c2[nH]c(C(=O)N/N=C/c3ccccc3O)cc12	-42%	?	-36%	?	/
Cc1ccc(C)c(-c2cc(C(=O)N/N=C/c3cccnc3)c3ccccc3n2)c1	-7%	-7%	1%	?	/
O=C(Oc1ccc2c(c1)OCC2=O)c1ccc(Cl)cc1	-6%	0%	0%	?	/
CC(/C=N/NC(=O)c1nnn(-c2nonc2N)c1C(C)C)=C\c1ccccc1	?	3%	?	1.5µM*	/
Cc1sc2ncnc(N3CCC(C(=O)NNC(=O)COc4ccc(Br)cc4)CC3)c2c1C	0%	-2%	-5%	15%	/
Cc1ccc(NC(=O)Nc2cccc(F)c2)nc1	?	?	?	6.7µM*	/
CCOc1ccc(CN2CCNC(=O)C2CC(=O)NCC2CCOCC2)cc1 (stereo not given)	-3%	1%	-1%	1%	/
SMILES	NPC1 prom act	ELG1 genotoxic	Rab9 prom act	FLuc modulator	SMN2 splice enh
O=C(Cc1ccc(-c2ccccc2)cc1)OCC(=O)N1CCCC1=O	-1%	0%	17%	21µM*	1%
CC(/C=N/NC(=O)c1cc(-c2ccc(C)o2)[nH]n1)=C\c1ccccc1	0%	-1%	15%	?	?
COC(=O)c1ccc2c(c1)C(=O)/C(=C/c1ccc(C)cc1)O2	?	15%	?	?	11µM*
Oc1ccccc1N1CCN(c2ccc3ccccc3n2)CC1	1.3µM*	?	0.4µM*	5.4µM*	/
O=C(O)Cn1nnc2ccccc21	-5%	0%	-3%	-3%	/
Cc1nc(C)c(-c2csc(NCc3ccco3)n2)s1	29%	13µM*	?	15µM*	?
CCN(C(=O)C1CCN(c2nc(-c3ccc(OC)cc3)no2)CC1)c1ccc(OC)cc1	-22%	14%	-20%	?	/
COc1cc(OC)cc(C(=O)O/N=C(\N)c2cccc(C)c2)c1	?	0%	?	24µM*	/
COc1ccc2ccccc2c1/C=N/NC(=O)c1ccc(C)nc1	2%	1%	4%	21µM*	/
Cc1ccc(CNC(=O)C(=O)NCC(c2ccco2)S(=O)(=O)c2ccccc2)cc1 (stereo not given)	/	/	/	-1%	/
COc1ccc(C(=O)Oc2ccc3c(-c4ccc(OC)cc4)cc(=O)oc3c2)cc1	/	/	/	/	-8%
O=C(Cc1cccs1)Nc1ccccc1-c1nc2ccccc2[nH]1	-12%	-6%	-10%	-3%	/
Cc1ccc(CNc2cc(C)nc3nc(-c4cccc(C)c4)nn23)cc1	/	/	/	12µM*	/
O=C(NC(=S)Nc1ccc(S(=O)(=O)N2CCCCC2)cc1)c1ccc(Cl)cc1	-9%	-4%	-10%	10%	-33%
CCCCn1c(NC(C)CC)nc2c1c(=O)[nH]c(=O)n2C (stereo not given)	-4%	5%	1%	2%	-5%
CCc1ccc(-c2nnn(CCC#N)n2)cc1	2%	12%	16%	-15%	19%
Cc1cc(OCC(=O)N(C)Cc2ccccc2)ccc1Br	?	8%	?	17µM*	/
O=C(NC(=S)NCCO)c1sc2ccccc2c1Cl	?	?	2.8µM*	6µM*	13µM*
COc1cc(/C=N\NC(=O)Cn2nnc3ccccc32)cc(OC)c1OC	5%	12%	-3%	-1%	-3%
O=C(Nc1ccc2oc(-c3ccccc3)nc2c1)c1ccco1	1.8µM*	?	2.5µM*	4.8µM*	13µM*
Cc1ccc(C(=O)Nc2nnc(S(=O)(=O)N3CCCCCC3)s2)cc1	-3%	15%	0%	9.5µM*!	/
CN1CCN(C(=O)c2cc(-c3ccccc3)on2)CC1	?	17%	?	?	?
Cc1ccccc1NC(=O)C(=O)NCCCN1CCCC1=O	14%	2%	23%	?	/
O=C(Cc1ccc(Br)cc1)N1CCc2ccccc2C1	?	?	?	17µM*	/
Cc1cccc(Nc2ncc3c(n2)CC(C)CC3=O)c1 (stereo not given)	3.5µM*	4.6µM*	3.5µM*	9.5µM*	11µM*
COc1ccc(C(=O)NNC(=O)c2ccccc2[N+](=O)[O-])cc1[N+](=O)[O-]	0%	0%	-2%	-16%	-3%
CCOC(=O)C1CCN(C(=O)COC(=O)CNC(=O)c2sc3ccccc3c2Cl)CC1	-2%	0%	-3%	9.5µM*	/
CCCOc1cccc(C(=O)Nc2ccc(CN3CCOCC3)cc2)c1	13%	-6%	-1%	?	/

Source: PubChem BioAssay
